UDG counterscr = blocks uracil-DNA glycosylase in AID counter-screen | AID 1347430 | FRET deamination/UDG coupled assay, UDG read, 4 h | Potency, µM (highest dose often 115 µM), usual class: inhibitors | 91,000 compounds, 0.14% hits; also: nearly all actives have a fitted effect of over 65% in size
AID inhibitor = inhibitors of human activation induced cytidine deaminase; Q9GZX7; AID deamination FRET fluorescence, UDG-coupled, 4 h; Potency, µM (top dose mostly 115 µM), most hits filed as inhibitors; 91,000 compounds, 0.32% hits; also: nearly all actives have a fitted effect of over 25% in size
Target sequence (Q9GZX7 whole entry, looked up): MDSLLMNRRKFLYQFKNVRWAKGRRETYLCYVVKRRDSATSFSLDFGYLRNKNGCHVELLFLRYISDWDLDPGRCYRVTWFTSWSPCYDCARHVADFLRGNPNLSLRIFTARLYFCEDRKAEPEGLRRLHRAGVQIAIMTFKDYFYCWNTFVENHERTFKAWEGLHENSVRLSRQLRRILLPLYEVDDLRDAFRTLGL
Of the large screens only hits and unclear results are named; the others gave an inactive call. An excerpt weighted towards active compounds, which were near 0.47% of everything screened. Calls follow the shape of the dose curve; as a rule, active = well fitted curve in the direction sought with a large enough effect; inconclusive = small, poorly fitted or top-dose-only effect, or another doubt; inactive = no such curve, though single readings can be large; an effect the other way counts as inactive or inconclusive.

Cc1ccc(C(C)C)c(OCC(=O)N2CCC(c3nc4ccccc4o3)CC2)c1	AID inhibitor 39.8µM
CCN(CC)CCNC(=O)c1ccc2c(=O)n3nc(Nc4ccccc4OC)sc3nc2c1	AID inhibitor 71µM
CCNC(=O)N(Cc1nc(-c2ccc(C)cc2)no1)C1CCCCC1	none
Cn1nnnc1NCc1ccc(-c2ccccc2)o1	none
COc1ccc2ccc(OCC(=O)NC3CCCC3)cc2c1	none
Cc1ccccc1-c1nc(CN2CCCC(C(=O)NCc3ccc(Cl)cc3)C2)c(C)o1 (stereo unspecified)	UDG counterscr inconclusive
Cc1cccc(NC(=O)CCN2CCN(Cc3cccc4ccccc34)CC2)c1	UDG counterscr 79µM, AID inhibitor inconclusive
Cc1ccc(C(=O)c2cn(Cc3ccccc3F)c3cc4c(cc3c2=O)OCO4)cc1	AID inhibitor 39.8µM
CC(=C/c1ccccc1)/C=C1/Cc2ccccc2C1=O	none
COc1cccc(NC(=O)CCN2CCN(c3ccccc3)CC2)c1	none
N[C@@H](CCC(=O)N[C@H](CSN=O)C(=O)NCC(=O)O)C(=O)O	none
COc1ccc(N2CCN(C(=O)C3CCN(Cc4nc(-c5ccc(Cl)cc5)oc4C)CC3)CC2)cc1	none
COc1ccc(C(=O)NCC(c2cccnc2)N2CCc3ccccc32)cc1 (stereo unspecified)	AID inhibitor 100µM
Cc1ccc(NC(=O)/C(C#N)=C/c2ccc(-c3ccc(Cl)c(C(=O)O)c3)o2)cc1C	UDG counterscr inconclusive, AID inhibitor 79µM
COc1ccc(OC)c(C2C(C(=O)Nc3ccccc3OC)=C(C)Nc3c(C(=O)Nc4ccc(F)cc4)cnn32)c1 (stereo unspecified)	AID inhibitor 18µM
CCn1cc(S(=O)(=O)c2ccc(OC)cc2)c(=O)c2cc(F)c(N3CCCCCC3)cc21	none
COc1ccccc1C(=O)Nc1ccc2nc(N3CCC(C)CC3)cc(C)c2c1	AID inhibitor inconclusive
CCCCCOc1ccccc1CN1C(=O)C(=O)c2cc(C)ccc21	AID inhibitor 28µM
O=C(O)c1ccc(-n2c(/C=C\c3ccc(O)cc3)nc3ccccc3c2=O)cc1	none
CCOc1cc(Br)c(C2C(C#N)=C(N)Oc3cc4c(cc32)OCO4)cc1OCC (stereo unspecified)	none
CCOCCCNC(=O)c1cc2c(-c3ccc(OC)c(OC)c3)nn(C)c2s1	none
CC(C)(Sc1ccc(CCN(CCCCC2CCCCC2)C(=O)NC2CCCCC2)cc1)C(=O)O	AID inhibitor 89µM
CC(C)(C)C1CCc2nc(SCC(N)=O)c(C#N)c(C(F)(F)F)c2C1 (stereo unspecified)	UDG counterscr 79.4µM, AID inhibitor inconclusive
CCNC(=O)N(C)Cc1nc(-c2ccc(OC)cc2)no1	none
COc1ccc(-n2cnc3c2NC(=O)CC3c2cc(OC)c3c(c2OC)OCO3)cc1 (stereo unspecified)	AID inhibitor inconclusive
Cc1ccccc1Nc1nc(CSc2nnnn2C2CC2)cs1	none
Cc1ccc(NC(=O)/C(C#N)=C\c2ccc(Cl)cc2Cl)cc1C	none
CCC(C(=O)Nc1cc(OC)ccc1OC)n1nc(-c2ccccc2)c2c(c1=O)CCCC2 (stereo unspecified)	AID inhibitor 28µM
CCCN(C(=O)Cc1nc(-c2ccc(OC)cc2)no1)c1ccccc1C	AID inhibitor inconclusive
[N-]=[N+]=Nc1ccc(C(=O)CSC[C@H](NC(=O)CC[C@H](N)C(=O)O)C(=O)NCC(=O)O)cc1	AID inhibitor 89µM
CC1Sc2ccc(C(=O)NO)cc2NC1=O (stereo unspecified)	none
CC(C)(C)OC(=O)N1CCC(c2c(C(=O)N3CCC(c4ccccc4)C3)cnn2-c2ccc(Cl)cc2)CC1 (stereo unspecified)	UDG counterscr inconclusive, AID inhibitor 40µM
COc1ccc(OC)c(C2C(C(=O)Nc3ccc(C)cc3C)=C(C)Nc3c(C(=O)Nc4ccc(F)cc4)cnn32)c1 (stereo unspecified)	AID inhibitor inconclusive
COc1ccc(CNCCC(c2ccc(C)cc2)c2ccco2)cc1 (stereo unspecified)	none
O=S(=O)(NCCc1nnc2ccc(SCc3cccc(Cl)c3)nn12)c1ccccc1	AID inhibitor 40µM
N#Cc1ccc(/C=C2\CSc3ccccc3C2=O)cc1	AID inhibitor inconclusive
CCOC(=O)c1c(C)oc2nc(C)nc(NC(C)c3ccccc3)c12 (stereo unspecified)	AID inhibitor 79µM
COc1ccccc1CCNC(=O)C1CCN(c2nc(Cl)nc3nc[nH]c23)CC1	none
CCN(CC)CCCNC(=O)c1oc2c(c1C)-c1nn(Cc3ccc(Cl)cc3)cc1CC2	none
O=C(C1CC1)N(Cc1ccc2c(c1)CN(S(=O)(=O)c1ccccc1F)CCO2)c1ccccc1	AID inhibitor inconclusive
CCOc1ccc(OCCOCCOc2ccccc2)cc1	none
Cc1nc2nc(SCC(=O)NCCc3ccc(Cl)cc3)nn2c(C)c1Cc1ccccc1Cl	AID inhibitor 35µM
CN(C(=O)C1CCN(c2ncnc3c2nc2n3CCCCC2)CC1)c1ccccc1F	none
CCN1CCN(CCCNC(=O)c2cnn(-c3ccc(C)cc3)c2C2CCN(C(=O)OC(C)(C)C)CC2)CC1	none
COc1cccc(C2CC(=O)Nc3nc(N)sc32)c1OCC(C)C (stereo unspecified)	AID inhibitor 40µM
COc1ccccc1/C=C/C=C1\Oc2cc(OS(C)(=O)=O)ccc2C1=O	none
Clc1cccc(-n2cc(-c3ccccc3)c3c(NC4CCCC4)ncnc32)c1	AID inhibitor inconclusive
COc1ccccc1Nc1nn2c(=O)c3ccc(C(=O)NCCCOC(C)C)cc3nc2s1	none
COc1cc(/C=C/C(=O)c2cc3ccccc3o2)ccc1OC(C)C	none
Cc1ccc(NC(=O)c2c(C)nc3sc(C(=O)Nc4ccc(F)cc4)c(N)c3c2-c2ccccc2Cl)c(C)c1	none
COc1ccc(C(C)=O)cc1COC(=O)C12CC3CC(CC(Br)(C3)C1)C2	none
COc1ccc(-n2cc(-c3ccccc3)c3c(NC4CCCC4)ncnc32)cc1	AID inhibitor 35µM
O/N=C/c1ccc(-n2ccnc2)cc1	none
CCOC(=O)c1cc(-c2cc(OC)c(OC)c(OC)c2)nc2ccccc12	none
Cc1ccc(NC(=O)CCN2CCN(CCO)CC2)cc1C	none
Cc1[nH]c2ccccc2c1/C=C/C(=O)c1ccc(Br)cc1	none
C(=Nc1ccccc1)c1ccccc1OCc1ccccc1	none
N#Cc1nc(-c2ccccc2F)oc1N1CCN(Cc2ccccc2)CC1	none
Cc1ccc(C)c(Nc2nn3c(=O)c4ccc(C(=O)NCc5cccs5)cc4nc3s2)c1	AID inhibitor 40µM
Cc1cccc(C)c1OCCCCn1c(C2CC(=O)N(c3ccc(F)cc3)C2)nc2ccccc21 (stereo unspecified)	UDG counterscr 79µM, AID inhibitor inconclusive
O=C(O)c1ccc2nc(-c3ccc(-c4ccccc4)cc3)c(-c3ccc(-c4ccccc4)cc3)nc2c1	AID inhibitor inconclusive
CC(C)c1ccc(Nc2ncnc3onc(-c4ccc(F)cc4)c23)cc1	UDG counterscr 89µM, AID inhibitor inconclusive
Cc1oc(-c2ccccc2Cl)nc1CS(=O)(=O)CC(=O)NC(C)c1ccccc1 (stereo unspecified)	AID inhibitor inconclusive
